Among the data in PubChem BioAssay (NCATS) are Potency values, retold here.

Records with an inconclusive call do not appear. Activity calls are given as the source filed them. The call rests on the fitted dose curve; in most records, active means well fitted cell-killing curve with a large enough effect; inconclusive means small, poorly fitted or top-dose-only effect, or effect the other way; inactive means no such curve, though single readings can be large or run the other way.

A short description of assay [1]: Quantitative High-Throughput drug screen in 47 multiple myeloma cell lines against the NCATS MIPE library collection: VP6_DJ cell viability assay (AID 1919867). Further: nearly all actives have a fitted effect of over 40% in size. The note with it: ATP luminescence, 48 h; series mostly up to 45.8 µM. The essentials:
(§1)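 ATP-based CellTiter-Glo luminescence after 48 h drug exposure (37 °C, 5% CO2) of 500 myeloma cells per well. DMSO-only wells set 100% viability, media-only wells 0%; MIPE 4.0 library added by pin tool.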

Assay [2] in a line: Quantitative High-Throughput drug screen in 47 multiple myeloma cell lines against the NCATS MIPE library collection: UTMC2_PLB cell viability assay (AID 1919868). Further: nearly all actives have a fitted effect of over 55% in size. The note with it: CellTiter-Glo ATP luminescence, 48 h; series mostly up to 45.8 µM. The essentials:
as §1
(In general: ATP-based viability assays read luminescence as a measure of living cells.)

A short description of assay [3]: Quantitative High-Throughput drug screen in 47 multiple myeloma cell lines against the NCATS MIPE library collection: PE2_PLB cell viability assay (AID 1919869). Further: nearly all actives have a fitted effect of over 35% in size. The note with it: PE2_PLB myeloma cells viability, ATP luminescence, 48 h; series mostly up to 45.8 µM. The essentials:
as §1

A short description of assay [4]: Quantitative High-Throughput drug screen in 47 multiple myeloma cell lines against the NCATS MIPE library collection: PCM6_Riken cell viability assay (AID 1919870). Further: nearly all actives have a fitted effect of over 30% in size. The note with it: CellTiter-Glo ATP, 48 h; series mostly up to 45.8 µM. The essentials:
as §1

Assay [5] can be described thus: Quantitative High-Throughput drug screen in 47 multiple myeloma cell lines against the NCATS MIPE library collection: KMS28BM_JCRB cell viability assay (AID 1919874). Further: nearly all actives have a fitted effect of over 35% in size. Particulars: CellTiter-Glo ATP, 48 h; series mostly up to 45.8 µM. The gist of the method:
as §1

Assay [6] can be described thus: Quantitative High-Throughput drug screen in 47 multiple myeloma cell lines against the NCATS MIPE library collection: RPMI8226_ATCC cell viability assay (AID 1919871). Further: nearly all actives have a fitted effect of over 30% in size. The note with it: RPMI8226 myeloma viability, CellTiter-Glo ATP luminescence, 48 h; series mostly up to 45.8 µM. The gist of the method: as §1
The nature of assay [7]: Quantitative High-Throughput drug screen in 47 multiple myeloma cell lines against the NCATS MIPE library collection: OPM2_DSMZ cell viability assay (AID 1919872). Further: nearly all actives have a fitted effect of over 30% in size. The note with it: OPM2 myeloma viability, CellTiter-Glo ATP luminescence, 48 h; series mostly up to 45.8 µM. The gist of the method:
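Inhibition of cell viability is measured here. Each line was plated at 500 cells per well, treated with MIPE 4.0 drugs, kept 48 hours at 37C, then assayed for ATP content by CellTiter-Glo luminescence.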

The nature of assay [8]: Quantitative High-Throughput drug screen in 47 multiple myeloma cell lines against the NCATS MIPE library collection: KMS11_JCRBsus cell viability assay (AID 1919873). Further: nearly all actives have a fitted effect of over 50% in size. The note with it: KMS11 myeloma viability, CellTiter-Glo ATP luminescence, 48 h; series mostly up to 45.8 µM. The essentials:
as §1

Assay [9] in a line: Quantitative High-Throughput drug screen in 47 multiple myeloma cell lines against the NCATS MIPE library collection: XG1_PLB cell viability assay (AID 1919866). Further: nearly all actives have a fitted effect of over 35% in size. The note with it: CellTiter-Glo ATP, 48 h; series mostly up to 45.8 µM. The gist of the method: as §1
Potency means the concentration at half of the fitted maximal effect.

On to `S=c1nc[nH]c2nc[nH]c12`, for which the Potency in [1] was 5.26 µM (active); in assay [2], 14.8 µM (active); in assay [3], 4.18 µM (active); in [4] it was 5.9 µM (active); in assay [5] it was 1.18 µM (active).

Regarding `Clc1ccc(C(Cn2ccnc2)OCc2ccc(Sc3ccccc3)cc2)c(Cl)c1` (centres undefined), the Potency in [1] was 20.9 µM (active); in assay [2], 33.2 µM (active); in assay [3], 20.9 µM (active); in [4] it was 18.7 µM (active); in assay [6] it was 23.5 µM (active); in assay [5] it was 20.9 µM (active).

In the case of `CCCc1cc(=O)[nH]c(=S)[nH]1`, the Potency result in assay [1], in [3], in assay [4], in assay [7] and in assay [8] was “inactive” in each case.

On to `CN(C)C(=O)COC(=O)Cc1ccc(OC(=O)c2ccc(N=C(N)N)cc2)cc1`, for which the Potency result in assay [1], in [6], in assay [7] and in assay [8] was “inactive” each time. Moreover, the Potency in assay [3] is 5.26 µM (active).

`COc1c(O)cc2c(c1O)[C@@H]1O[C@H](CO)[C@@H](O)[C@H](O)[C@H]1OC2=O`: the Potency entry in [1], in assay [3], in assay [4], in assay [8] and in assay [5] was “inactive” throughout.

For `COc1ccc(C2(C#N)CCC(C(=O)O)CC2)cc1OC1CCCC1` (centres undefined), the Potency in assay [1] and in [4] was 16.6 µM (active) in each case. The Potency result in assay [3], in [7], in assay [8] and in assay [5] was “inactive” in each case.

Take `CCC(C)(Oc1ccc(C2(c3ccc(OC(C)(CC)C(=O)O)cc3)CCCCC2)cc1)C(=O)O` (centres undefined): the Potency result in [1], in [3], in assay [6], in assay [7] and in [8] was “inactive” throughout.

In the case of `CCCCc1ccc2nc(NC(=O)OC)[nH]c2c1`, the Potency in assay [1] is 0.0047 µM (active); in assay [3] it was 0.0418 µM (active); in assay [4], 0.0935 µM (active); in assay [6], 0.418 µM (active); in assay [7] it was 16.6 nM (active); in assay [8], 0.0033 µM (active).

On to `COC(=O)N[C@H](C(=O)N[C@@H](Cc1ccccc1)[C@@H](O)CN(Cc1ccc(-c2ccccn2)cc1)NC(=O)[C@@H](NC(=O)OC)C(C)(C)C)C(C)(C)C`, for which the Potency in assay [1] was 20.9 µM (active); in assay [4] it was 9.35 µM (active). Further, the Potency entry in assay [3], in assay [6] and in assay [7] was “inactive” throughout.

Consider `COc1cc2c(N3CCN(C(=O)Nc4ccc(OC(C)C)cc4)CC3)ncnc2cc1OCCCN1CCCCC1`, for which the Potency in [1] is 8.33 µM (active); in assay [2], 4.18 µM (active); in [3], 16.6 µM (active); in assay [4], 6.62 µM (active); in [8], 26.4 µM (active).

On to `CN(C)CCCC1(c2ccc(F)cc2)OCc2cc(C#N)ccc21` (centres undefined), for which the Potency result in [1], in assay [2], in [3], in assay [4] and in assay [7] was “inactive” in each case. Besides, the Potency in assay [6] was 18.7 µM (active).

For the compound `CC(=O)O[C@H]1C(=O)[C@@]2(C)C([C@H](OC(=O)c3ccccc3)[C@]3(O)C[C@H](OC(=O)[C@H](O)[C@@H](NC(=O)c4ccccc4)c4ccccc4)C(C)=C1C3(C)C)[C@]1(OC(C)=O)CO[C@@H]1C[C@@H]2O` (some centres undefined), the Potency result in assay [1], in assay [3], in [4], in [6] and in [8] was “inactive” each time.

As to `CC(C)[N+]1(C)[C@@H]2CC[C@H]1CC(OC(=O)C(CO)c1ccccc1)C2` (some centres undefined), the Potency in assay [1] is 14.8 µM (active); in assay [8], 7.43 µM (active); in [5] it was 8.33 µM (active). For the same compound, the Potency entry in [3], in assay [6] and in [7] was “inactive” in each case.

On to `O=C1CCc2ccc(OCCCCN3CCN(c4cccc(Cl)c4Cl)CC3)cc2N1`, for which the Potency in assay [9] was 23.5 µM (active). The Potency result in assay [7] and in assay [5] was “inactive” in each case.

As for `CC(C)Oc1ccc2c(=O)c(-c3ccccc3)coc2c1`, the Potency entry in assay [3], in assay [4], in assay [7], in [8] and in assay [5] was “inactive” in each case.

Take `Cc1cccc(-c2[nH]ncc2-c2ccc3ncccc3n2)n1`: the Potency entry in [1], in assay [6] and in assay [7] was “inactive” each time.

Turning to `COCCCN1CCC(NC(=O)c2cc(Cl)c(N)c3c2OCC3)CC1`, the Potency is 18.7 µM (active) in [1], 18.7 µM (active) in assay [6] and 23.5 µM (active) in assay [8]. Moreover, in [7], the Potency result was “inactive”.

With `Cc1cc2c(s1)Nc1ccccc1N=C2N1CCN(C)CC1`, the Potency entry in assay [2], in assay [3], in [4], in assay [6], in assay [7] and in [8] was “inactive” each time. The Potency entry in assay [5] was “inactive”.

As for `O=C1c2ccccc2-c2n[nH]c3cccc1c23`, the Potency result in [7] and in assay [8] was “inactive” each time.
